Laboratory results: PMC5540273 (PLoS ONE, 2017)

Columns and labels:
Conditions in all cases: concentration: 1 μM, replicates: in singlicate; n = 1
EPHB4 = system: EPHB4
EPHB6 = system: EPHB6
ERBB2 = system: ERBB2
ERBB3 = system: ERBB3
ERBB4 = system: ERBB4
ERK1 = system: T1, ERK1
T1 construct: gene MAPK3

ERK2 = system: T2, ERK2
T2 construct: gene MAPK1

ERK3 = system: T3, ERK3
T3 construct: gene MAPK6

ERK4 = system: T4, ERK4
T4 construct: gene MAPK4

ERK5 = system: T5, ERK5
T5 construct: gene MAPK7

ERK8 = system: T6, ERK8
T6 construct: gene MAPK15

ERN1 = system: ERN1
FAK = system: T7, FAK
T7 construct: gene PTK2

FER = system: FER
FES = system: FES
FGFR1 = system: FGFR1
FGFR2 = system: FGFR2
FGFR3 = system: FGFR3
FGFR4 = system: FGFR4
FGR = system: FGR
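Note: KINOMEscan kinase panel screen.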

Structure (SMILES) | %Inh (EPHB4) | %Inh (EPHB6) | %Inh (ERBB2) | %Inh (ERBB3) | %Inh (ERBB4) | %Inh (ERK1) | %Inh (ERK2) | %Inh (ERK3) | %Inh (ERK4) | %Inh (ERK5) | %Inh (ERK8) | %Inh (ERN1) | %Inh (FAK) | %Inh (FER) | %Inh (FES) | %Inh (FGFR1) | %Inh (FGFR2) | %Inh (FGFR3) | %Inh (FGFR4) | %Inh (FGR)
CNc1cc(-c2ccc3c(N)n[nH]c3c2)nc(N)n1 [GSK2224810] | 19% | 0% | 32% | 0% | 0% | 0% | 0% | 3% | 7% | 0% | 0% | 0% | 0% | 19% | 9% | 0% | 0% | 28% | 7% | 24%
CC(=O)c1cccc(NC(=O)NC2CCN(c3ccnc(Nc4ccc(F)cc4)n3)C2)c1 (centres unmarked) [GSK1379710] | 4% | 19% | 15% | 8% | 6% | 0% | 0% | 0% | 30% | 12% | 0% | 19% | 0% | 3% | 0% | 0% | 0% | 6% | 11% | 0%
Cc1cnc(N)c(/C=C/c2cncc(C(=O)NCCc3ccc(Cl)cc3Cl)c2)c1.Cl [GSK190937] | 9% | 0% | 7% | 0% | 0% | 7% | 0% | 0% | 6% | 0% | 0% | 0% | 0% | 4% | 0% | 0% | 9% | 13% | 6% | 17%
Cc1cccc2c(-c3ccncn3)c(-c3ccc(F)cc3)nn12 [GW515532] | 2% | 21% | 0% | 0% | 0% | 0% | 0% | 0% | 1% | 0% | 100% | 1% | 0% | 8% | 0% | 15% | 0% | 0% | 0% | 1%
CC(C)c1cc(-c2ccc3c(N)n[nH]c3c2)nc(N)n1 [GSK2250882] | 18% | 4% | 25% | 0% | 0% | 1% | 0% | 0% | 26% | 0% | 0% | 4% | 0% | 14% | 19% | 0% | 18% | 9% | 8% | 34%
O=C(Nc1n[nH]c2cc(-c3ccsc3)ccc12)C1CC1 [SB-732932] | 9% | 18% | 0% | 5% | 9% | 0% | 7% | 0% | 1% | 3% | 92.4% | 8% | 6% | 0% | 0% | 1% | 0% | 3% | 0% | 13%
Cc1ccc(-c2nc(Nc3ccncc3)c3ccccc3n2)s1 [GSK189015] | 22% | 2% | 0% | 0% | 31% | 17% | 100% | 0% | 0% | 0% | 52% | 22% | 27% | 6% | 19% | 15% | 30% | 28% | 5% | 22%
Cc1ccc(NC(=O)Nc2ccc(Cl)c(C(F)(F)F)c2)cc1-c1ccc(C(=O)Nc2ccncc2)cc1 [GSK1398470] | 12% | 18% | 0% | 0% | 6% | 15% | 12% | 10% | 10% | 0% | 0% | 25% | 0% | 22% | 15% | 0% | 12% | 23% | 11% | 19%
c1ccc(-c2ccnc3[nH]ccc23)cc1 [SB-693578] | 1% | 29% | 33% | 14% | 0% | 0% | 3% | 0% | 1% | 0% | 0% | 11% | 0% | 0% | 0% | 0% | 0% | 7% | 13% | 2%
CC(=O)c1c(C)c2cnc(Nc3ccn(C)n3)nc2n(C2CCCC2)c1=O | 0% | 6% | 0% | 0% | 0% | 0% | 0% | 15% | 17% | 9% | 17% | 0% | 0% | 9% | 0% | 0% | 0% | 0% | 11% | 0%
O=C(Nc1n[nH]c2nc(-c3cccs3)c(Br)cc12)C1CC1 [SB-735297] | 0% | 39% | 0% | 0% | 0% | 0% | 0% | 0% | 0% | 0% | 87% | 0% | 0% | 0% | 10% | 0% | 0% | 0% | 0% | 13%
COc1ccc(CSc2nnc(-c3ccc4nccn4c3)o2)cc1C(F)(F)F | 16% | 0% | 0% | 9% | 0% | 0% | 0% | 18% | 0% | 1% | 39% | 0% | 0% | 4% | 14% | 4% | 4% | 0% | 0% | 19%
Cc1ccccc1Cn1ccn2c(=O)cc(N3CCOCC3)nc12 [GSK2269905] | 19% | 0% | 23% | 0% | 20% | 4% | 0% | 15% | 14% | 0% | 0% | 0% | 0% | 18% | 9% | 0% | 2% | 0% | 19% | 31%
Fc1ccc(-c2nn3cccc(F)c3c2-c2ccncc2)cc1 [GW475620] | 10% | 0% | 39% | 0% | 30% | 21% | 10% | 0% | 4% | 0% | 15% | 0% | 1% | 17% | 0% | 23% | 25% | 6% | 0% | 15%
Cn1cncc1-c1cc2c(Nc3ccc(OCc4ccccc4)cc3)ncnc2cn1 [GW281179] | 17% | 21% | 99.6% | 75% | 70% | 0% | 0% | 0% | 0% | 0% | 0% | 0% | 0% | 14% | 0% | 9% | 19% | 2% | 12% | 18%
COC(=O)C(NC(=O)NC1CCN(c2ccnc(Nc3ccc(F)cc3)n2)C1)c1ccccc1 (centres unmarked) [GSK1379712] | 6% | 92% | 20% | 0% | 0% | 2% | 0% | 0% | 24% | 13% | 0% | 4% | 0% | 19% | 0% | 0% | 0% | 7% | 19% | 8%

Structure (SMILES) | %Inh (EPHB4) | %Inh (EPHB6) | %Inh (ERBB2) | %Inh (ERBB3) | %Inh (ERBB4) | %Inh (ERK1) | %Inh (ERK2) | %Inh (ERK3) | %Inh (ERK4) | %Inh (ERK5) | %Inh (ERK8) | %Inh (ERN1) | %Inh (FAK) | %Inh (FER) | %Inh (FES) | %Inh (FGFR1) | %Inh (FGFR2) | %Inh (FGFR3) | %Inh (FGFR4) | %Inh (FGR)
NS(=O)(=O)c1cccc(N/C=C2\C(=O)Nc3ccc(S(=O)(=O)Cc4c(Cl)cccc4Cl)cc32)c1 [GSK398099] | 15% | 44% | 0% | 0% | 37% | 0% | 0% | 24% | 48% | 0% | 0% | 7% | 0% | 7% | 1% | 0% | 0% | 7% | 9% | 31%
Cc1ccc(NC(=O)Nc2ccccc2)cc1-c1ccc(C(=O)Nc2ccncc2)cc1 [GSK1398471] | 26% | 12% | 0% | 0% | 0% | 6% | 0% | 8% | 18% | 0% | 0% | 0% | 0% | 20% | 20% | 0% | 0% | 18% | 13% | 34%
COc1ccc(-c2coc3ccc(-c4nnc(C)o4)cc23)cc1 | 24% | 0% | 0% | 0% | 0% | 0% | 0% | 0% | 1% | 1% | 0% | 0% | 0% | 0% | 22% | 0% | 4% | 4% | 0% | 36%
Fc1ccc(-c2nc[nH]c2-c2ccncc2)cc1 [SB-217360] | 0% | 3% | 41% | 5% | 10% | 2% | 0% | 0% | 12% | 0% | 4% | 43% | 0% | 23% | 0% | 0% | 0% | 0% | 0% | 0%
COc1ccc(Nc2nccc(N3CCC(NC(=O)c4cc5ccccc5s4)C3)n2)cc1 (centres unmarked) [GSK1379738] | 0% | 17% | 1% | 8% | 0% | 0% | 0% | 0% | 15% | 0% | 0% | 0% | 0% | 0% | 0% | 0% | 0% | 2% | 4% | 15%
CC[C@@H]1CO[C@H](C(=O)Nc2ccccc2)CN1c1cc(-c2ccc3c(N)n[nH]c3c2)nc(NC)n1 [GSK2376236] | 16% | 3% | 8% | 0% | 18% | 0% | 0% | 8% | 42% | 7% | 0% | 19% | 0% | 27% | 9% | 0% | 0% | 41% | 19% | 31%
O=C1NC(=O)C(c2ccc(Cl)cc2)=C1Nc1ccc(O)cc1 [SB-340867] | 0% | 0% | 0% | 0% | 26% | 0% | 0% | 0% | 0% | 0% | 29% | 0% | 0% | 4% | 0% | 0% | 0% | 0% | 0% | 12%
COc1ccc(CSc2nnc(-c3ccc4ncsc4c3)o2)cc1C(F)(F)F | 18% | 0% | 0% | 0% | 0% | 0% | 30% | 0% | 0% | 0% | 57% | 0% | 0% | 0% | 14% | 5% | 0% | 0% | 0% | 27%
CCn1c(-c2c(N)noc2C)nc2cnccc21 [SB-737856] | 54% | 0% | 31% | 0% | 0% | 0% | 9% | 100% | 16% | 0% | 41% | 15% | 0% | 3% | 42% | 0% | 28% | 37% | 11% | 61%
COC(=O)C(Cc1ccccc1)NC(=O)NC1CCN(c2ccnc(Nc3ccc(F)cc3)n2)C1 (centres unmarked) [GSK1379714] | 0% | 72% | 51% | 28% | 42% | 14% | 0% | 0% | 12% | 0% | 0% | 0% | 0% | 30% | 0% | 0% | 51% | 26% | 0% | 0%
O=C(Nc1n[nH]c2nc(-c3cccs3)c(Br)cc12)C1CCCC1 [SB-743341] | 22% | 22% | 0% | 3% | 0% | 0% | 10% | 9% | 0% | 0% | 61% | 43% | 1% | 20% | 18% | 28% | 0% | 2% | 3% | 23%
O=c1cc(N2CCOCC2)nc2n(Cc3ccccc3F)ccn12 [GSK2297428] | 3% | 11% | 0% | 0% | 0% | 0% | 0% | 0% | 19% | 0% | 0% | 7% | 0% | 36% | 0% | 0% | 12% | 10% | 0% | 4%
Nc1cccc(-c2ccc3c(N)n[nH]c3c2)n1 [GSK2192730] | 5% | 0% | 0% | 0% | 0% | 0% | 0% | 0% | 35% | 8% | 0% | 24% | 0% | 0% | 0% | 0% | 0% | 0% | 0% | 10%
CNC(=O)c1ccc(C)c(-n2c(C)cc(OCc3ccc(F)cc3F)c(Br)c2=O)c1 | 0% | 0% | 0% | 0% | 13% | 0% | 0% | 0% | 0% | 0% | 13% | 0% | 0% | 18% | 0% | 0% | 0% | 0% | 0% | 0%
COc1cccc(C2=C(Nc3cc(Cl)c(O)c(Cl)c3)C(=O)NC2=O)c1 [SB-390767] | 18% | 46% | 0% | 3% | 4% | 0% | 0% | 0% | 0% | 0% | 37% | 17% | 0% | 0% | 0% | 0% | 53% | 41% | 29% | 22%
